Compounds with a hit are over-represented: about 3.5% of the library has one in this group of screens.
FBW7 activator = activators of human E3 ligase FBW7. Q969H0. AlphaScreen FBW7–phospho-cyclin E peptide binding, activator screen. normalized activity (activation), % at 26.1 µM. hit rate 0.13% among 650,000; in the data active means normalized activity above about 1.9%;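 further: purified mutant Fbw7 with reduced substrate affinity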
Target sequence (Q969H0 whole entry, looked up): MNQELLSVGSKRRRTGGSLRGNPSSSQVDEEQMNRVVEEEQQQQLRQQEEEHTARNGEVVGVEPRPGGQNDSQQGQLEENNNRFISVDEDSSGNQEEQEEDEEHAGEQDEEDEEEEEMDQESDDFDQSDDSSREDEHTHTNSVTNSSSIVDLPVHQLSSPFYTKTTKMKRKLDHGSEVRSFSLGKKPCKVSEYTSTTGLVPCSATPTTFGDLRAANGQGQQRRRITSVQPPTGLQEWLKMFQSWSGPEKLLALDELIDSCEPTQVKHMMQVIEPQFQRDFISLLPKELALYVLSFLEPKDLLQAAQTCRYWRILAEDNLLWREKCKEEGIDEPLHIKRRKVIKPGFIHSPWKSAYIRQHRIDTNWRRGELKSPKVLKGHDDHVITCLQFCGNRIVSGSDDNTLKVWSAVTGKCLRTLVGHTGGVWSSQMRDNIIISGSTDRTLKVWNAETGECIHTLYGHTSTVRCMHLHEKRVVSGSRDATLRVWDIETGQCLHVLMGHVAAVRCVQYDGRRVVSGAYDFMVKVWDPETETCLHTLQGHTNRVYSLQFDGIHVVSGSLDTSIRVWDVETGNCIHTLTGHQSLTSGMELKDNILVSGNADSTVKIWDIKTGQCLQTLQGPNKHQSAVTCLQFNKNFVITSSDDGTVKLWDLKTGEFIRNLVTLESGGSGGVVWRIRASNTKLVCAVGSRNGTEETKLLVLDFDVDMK
MITF inh = blocks human microphthalmia-associated transcription factor; O75030; AlphaScreen MITF homodimerization, bead proximity signal; inhibition, % at 2.6 µM; hit rate 0.91% among 650,000; in the data active means inhibition above about 50%
TEAD-YAP inh = TEAD-YAP interaction inhibition. inhibition, % at 9.12 µM. HEK-TIYL cells, TEAD-Gal4/YAP UAS-luciferase luminescence. hit rate 1.4% among 640,000; in the data active means inhibition above about 32%
GPR151 activ = human GPR151 activation; PathHunter beta-arrestin GPR151 cells, luminescence; activation, % at 11.2 µM; hit rate 1% among 650,000; Q8TDV0; in the data active means activation above about 4.9%
Hits are given with their value; 0 = inactive; - = no result given; ! = a repeat was not active.

SMILES	FBW7 activator	MITF inh	TEAD-YAP inh	GPR151 activ
COc1cccc(C2N(c3ccc(C)cc3)N=C(C(C)=O)N2c2cccc(C)c2)c1OCc1ccccc1 (centres undefined)	0	0	68.1	0
CC(=O)CCN1C(=O)C(=O)c2cc(Br)ccc21	0	0	0	0
c1ccc(-c2ncn(-c3ccc(Nc4nccc(-c5cncc(N6CCOCC6)c5)n4)cc3)n2)nc1	0	0	73.0	0
COc1cccc(CNC(=O)N(C)c2ccc(-c3cn[nH]c3)cc2)c1	0	0	0	0
COc1cc(OC)c(-c2c3cc(O)c(=O)cc-3oc3cc(O)c(O)cc23)cc1OC	0	110	0	0
O=C(N/N=C/c1ccc(/C=N/NC(=O)c2ccc(O)c(O)c2)cc1)c1ccc(O)c(O)c1	0	107	0	0
Cc1nn(-c2ccccc2)c(Cl)c1/C=N/Nc1ccc(S(N)(=O)=O)cc1[N+](=O)[O-]	0	0	0	0
COC(=O)c1cccc2c1NC(c1ccc(Br)cc1)C1CC=CC21 (centres undefined)	0	0	0	0
OCCNc1nccn2c(-c3ccccc3CO)cnc12	2.1	0	0	0
CNCC1CCN(c2ccccc2)c2ccccc21 (centres undefined)	0	0	0	0
O=C(NC1CC1)C1CCC(Cn2c(=S)[nH]c3ccsc3c2=O)CC1 (centres undefined)	0	0	0	0
CC1CCCCC1NC(=O)COC(=O)c1ccc(O)cc1 (centres undefined)	0	0	0	0
COc1ccc(-c2cc(C(=O)Nc3cccc(O)c3)no2)cc1	0	0	90	0
COCCCNC(=O)c1ccc(-n2c(=S)[nH]c3ccccc3c2=O)cc1	0	0	0	0
Oc1ccccc1-c1cc(-c2ccccc2)no1	0	0	0	0
CCOCCCNC(=O)c1ccc2c(c1)nc(C)n2-c1cc(C)ccc1OC	0	0	0	0
CC(=O)NCc1ccc(-c2nc3ccccc3s2)cc1	0	0	0	0
Cc1cnc(Nc2ccc(-n3ccnc3)cc2)nc1NCc1nc2ccccc2[nH]1	0	0	0	0
Cc1ccc(/C=C/c2ccncc2)cc1	0	0	51.2	0
c1csc(Cn2nnnc2CN2CCN(C3CCCC3)CC2)c1	0	0	0	0
Cc1nc(-c2ccc(C(=O)Nc3ccc(O)cc3)cc2)cs1	0	0	90.5	0
O=C(CCCN1C(=O)c2cccc3cccc(c23)C1=O)OC(=NC1CCCCC1)NC1CCCCC1	0	0	0	0
CCSc1nc2c(c(=O)[nH]c(=O)n2C)n1CCCc1ccccc1	0	0	0	0
Nc1cc(Cl)ccc1N1CCCCC1	0	0	0	0
Cc1ccc2sc(-c3ccc(N)cc3)nc2c1	0	0	87	0
SMILES	FBW7 activator	MITF inh	TEAD-YAP inh	GPR151 activ
COc1ccc(CN(C(=O)c2ccccc2C)C2CCS(=O)(=O)C2)cc1 (centres undefined)	0	0	0	0
C=CCN1C(=O)S/C(=C/c2cc(I)c(OC)c(OC)c2)C1=O	0	0	0	0
Cc1ncn(-c2ccc(Nc3nccc(-c4cc(N5CCOCC5)cc(S(C)(=O)=O)c4)n3)cc2)n1	0	0	41	0
CC(NC(=O)/C(=C\c1ccc(Cl)cc1)NC(=O)c1ccccc1)C(=O)O (centres undefined)	0	0	0	0
O=C(O)c1ccc(-c2cnn(-c3ccccc3)c2)nc1	0	0	0	0
O=C(NCc1ccc2c(c1)OCO2)c1cc(COc2ccc3ncccc3c2)on1	0	0	35	0
O=[N+]([O-])c1ccc(CN2CCC(O)CC2)cc1	0	0	0	0
C/C(=N\NC(=O)c1cc(-c2cccnc2)nc2ccccc12)c1ccccc1O	0	0	41.2	0
COc1ccc(Br)cc1C1C(C#N)=C(N)Oc2cc3c(cc21)OCO3 (centres undefined)	0	0	47.4	0
CCCN(C(=O)c1cn(CC)c(=O)c2cc(OC)c(OC)cc12)c1cccc(Cl)c1	0	0	0	0
Cc1ccc(Sc2cc(C(=O)NC3CCCC(C)C3C)c3ccccc3n2)cc1 (centres undefined)	0	0	0	0
CC1(C)Cc2c(cnn2-c2ccccc2)C(=O)N(Cc2ccccc2)C1=O	0	0	0	0
CC1CCN(C(=O)c2ccc3c(c2)NC(=O)c2ccccc2S3)CC1	0	0	0	0
CCOC(=O)c1[nH]c2c(c1C)C(=O)CC(c1cccs1)C2 (centres undefined)	0	0	52.4	0
O=C(Nc1ccc(N=Cc2ccc(O)cc2O)cc1)c1ccc(F)cc1	0	0	0	0
CCOc1ccccc1-c1cc(C(=O)N/N=C(/C)c2ccc(OC)c(OC)c2)[nH]n1	0	0	40	0
CCc1ccc(C(Nc2ccccn2)c2ccc3cccnc3c2O)cc1 (centres undefined)	0	0	84	0
COc1cccc(CC(=O)Nc2cnc3cnc(-c4ccc(F)cc4)cn23)c1	0	0	0	0
N#CC(C#N)=NNc1ccc(O)c(C(=O)O)c1	0	79.1	0	0
CCOc1c(Cl)cc(/C=C2/C(=N)N3OC(C)=CC3=NC2=O)cc1OC	0	0	0	0
O=C(c1ccc(Oc2ccccc2)cc1)c1coc2ccc(O)cc12	0	0	55	0
COc1ccc(/C=C2\SC(=Nc3ccccc3)NC2=O)c2ccccc12	0	0	63	0
Cc1nc(C)n(-c2ccc(Nc3cc4cc(-c5cn[nH]c5)ccc4cn3)cc2)n1	0	0	85	0
COc1cc(/C=N/Nc2snc(SC)c2C#N)cc(OC)c1OC	0	0	34	0
CCOC(=O)CC(NS(=O)(=O)c1c(C)cc(C)cc1C)c1ccc(C)cc1 (centres undefined)	0	0	0	0
SMILES	FBW7 activator	MITF inh	TEAD-YAP inh	GPR151 activ
CCN(Cc1ccccc1)C(=O)Cc1nc(-c2ccc(OC)cc2)no1	0	0	0	0
Cc1ccccc1OCC(=O)Nc1ncc(Cc2ccc(Br)cc2)s1	0	0	55	0
CCOC(=O)CCN(Cc1c(Cl)cccc1Cl)S(=O)(=O)c1cccc(Cl)c1	0	0	0	0
c1ccc(CN2CCC(Nc3nc(NC4CC4)c4ncn(-c5ccsc5)c4n3)CC2)cc1	0	0	36	0
NC(=O)c1c(NC(=O)c2cc3ccccc3o2)sc2c1CCCC2	0	0	46	0
Cc1cc(NCCc2ccc(O)cc2)nc(Nc2ccc(N3CCOCC3)cc2)n1	0	0	62.4	0
CC(=O)NCC1CCC2(CCN(Cc3ccc4c(c3)CCCN4C)CC2)O1 (centres undefined)	0	0	55	0
CCOC(=O)Cn1c(=O)oc2cc(S(=O)(=O)NCCOC)ccc21	0	0	0	0
CN1CC[C@@H](Oc2ccnc(C(=O)Nc3ccc4[nH]ncc4c3)c2)C1	0	0	65.7	0
c1cc(Nc2nc3ncnc(Nc4ccc(N5CCOCC5)cc4)c3[nH]2)ccn1	0	0	43	0
O=c1[nH]c(-c2cc(O)c(O)c(O)c2)nc2sc3c(c12)CCCC3	0	0	60	0
c1ccc(COc2ccc(OCCCCN3CCNCC3)cc2)cc1	0	56	0	0
